The values below come from PubChem BioAssay (NCI).

This is part of a sample that, as a whole, favours compounds with a hit. Of some 83,000 tested, about 20% had one in any assay.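 In brief: 96-well plates, 48 h treatment, single concentration, percent growth endpoint.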 Unmarked numbers belong to inactive results. Calls of active or inactive are those of the source.

The test deals with SR leukemia. Description: NCI-60 one-dose screen, 48 h (100 = growth as untreated, 0 = no growth, -100 = all killed). The note with it: 10 µM unless noted. On the procedure:
Growth inhibition of the SR human tumor cell line is measured as a screen for anti-cancer activity. Cells are grown in 96 well plates and exposed to the test compound for 48 hours. Compounds are tested at a single concentration, which is 10^-5 M for most compounds. The reported endpoint is percent growth (GI% or GIPRCNT), where numbers from 0 - 100% represent growth inhibition, and numbers from -100% - 0 represent cell death. For example, a value of 40 represents 60% growth inhibition. A value of 0 means no net growth occurred over the course of the experiment. A value of -40 indicates 40% of cells at the beginning of the experiment died by the end of the experiment. A value of -100 means all cells are dead at the end of the experiment.
NCI-60 Human Tumor Cell Lines Screen was performed using the standard one-dose NCI protocol, which is described in more detail at https://dtp.cancer.gov/discovery_development/nci-60/default.htm.
Compounds with GIPRCNT values below 10 were considered active. Activity score was based on GIPRCNT using the following formula: […]
Score is 0 for GIPRCNT values of 100 or above, 50 for GIPRCNT values of 0, and 100 for GIPRCNT values of -100.
Regarding `COc1ccc2c(c1)c(-c1ccc(-c3cn(C)c4ccc(OC)cc34)[nH]1)cn2C`, the growth is -10.7% (active). Consider `O=C(/C=C\c1ccco1)/C=C/c1ccco1`, for which the growth is 103%. With `C=C1C(=O)O[C@H]2[C@H]1CC/C(COC(=O)NCCCCCCCCNC(=O)OC/C1=C/CC[C@@]3(C)O[C@H]3[C@H]3OC(=O)C(=C)[C@@H]3CC1)=C\CC[C@@]1(C)O[C@@H]21` the figure was -37.6% (active).

Take `C#CCOc1ccc2ncnc(Nc3cccc(NC(=O)CCl)c3)c2c1`: the growth was 30.3%. Take `CCN=C1C=CC(=C(c2ccc(N(C)C)cc2)c2ccc(N(C)C)cc2)c2ccccc21`: the growth is 3.56% (active). The same measure for `CCOC(=O)/C=C/c1c(C)[nH]c(=O)[nH]c1=O`: 69.6%; for `CCOC(=O)n1cc(-c2nonc2-c2cn(C)c3ccccc23)c2ccccc21`: 19.7%; for `CCOC(=O)Cn1c(=O)c2c3ccccc3n(C)c2n2nnc(-c3ccccc3)c12`: -50.7% (active). With `COc1cccc(NC(=O)c2cccc(C3CCc4c(cc(OC)c(OC)c4OC)O3)c2)c1` (stereo not given), the growth is 35.7%.

Turning to `CN(C)c1ccc(/C=C2/C=C(c3ccccc3)OC2=O)cc1`, the growth is 26.7%. With `Cc1ccc(C)c(-n2c(-c3ccc(Br)cc3)csc2=NC(=O)c2ccccc2F)c1` the figure was -11.5% (active).

Regarding `CC(=O)c1c(Nc2ccc(F)c(F)c2F)[nH]c2c(F)cc(F)cc2c1=O`, the growth is 8.21% (active). With `CC(C)c1ccc(-n2c(=S)[nH]c3sc4c(c3c2=O)CCC(=O)C4)cc1`, the growth was 50%. On to `C=NNc1ccccc1`, for which the growth is 74%. Regarding `CC[C@H](C)[C@H](NC(=O)[C@H](CCCNC(=N)N)NC(=O)[C@H](Cc1c[nH]c2ccccc12)NC(=O)[C@@H](NC(=O)[C@H](CCCCN)NC(=O)[C@H](CCCCN)NC(=O)[C@@H](NC(=O)[C@@H](NC(=O)[C@@H](NC(=O)[C@H](CCCCN)NC(=O)[C@H](Cc1ccccc1)NC(=O)[C@H](CCCCN)NC(=O)[C@H](CCCCN)NC(=O)[C@H](Cc1ccccc1)NC(=O)[C@@H](NC(=O)[C@@H](N)CCCCN)[C@@H](C)CC)[C@@H](C)O)[C@@H](C)CC)[C@@H](C)CC)C(C)C)C(=O)N[C@@H](Cc1ccccc1)C(=O)NCC(=O)N[C@@H](CCCNC(=N)N)C(=O)N[C@@H](Cc1ccccc1)C(N)=O`, the growth was 1.72% (active). As to `COc1cc(N2C(=O)[C@H](c3ccccc3)C2c2ccc(SC)cc2)cc(OC)c1OC` (stereo not given in full), the growth is -5.24% (active). With `CCN(CC)CCNC(=O)c1ccc(-c2nc3ccc4[nH]ncc4c3c3c2CCCC3)cc1`, the growth is 6.02% (active). Consider `C=C1C(=O)O[C@H]2[C@H]1CC/C(COC(=O)/C=C\C(=O)NCc1ccc(Cn3c(=O)sn(-c4ccccc4)c3=O)cc1)=C\CC[C@@]1(C)O[C@@H]21`, for which the growth is 72.4%. With `Cc1ccc2[nH]c(-c3ccc(S(C)(=O)=O)cc3)c(/C=N/N=C(N)N)c2c1` the figure was 24.4%; with `COc1ccc2cc(-c3cnc4nonc4n3)ccc2c1`, 9.96% (active); with `C/C(=C(/c1ccc(Cl)cc1)c1ccc(OCCCN(C)C)cc1)c1ccc(Cl)cc1`, -2.36% (active). On to `Cc1c2cc[nH]c(=O)c2c(C)c2c1[nH]c1ccc(OC(=O)c3ccccc3)cc12`, for which the growth is 4.29% (active). As for `O=C(CCCCNC(=O)c1cc(=O)c(O)co1)Nc1ccccc1`, the growth is 14.3%. With `CCN1CCN(CC(=O)Nc2nc3ccc(NCc4ccc(Br)cc4)cc3s2)CC1` the figure was 0.987% (active).

With `COc1cc(Nc2ncccc2NC(=O)c2cn(Cc3cccc(Oc4ccccc4)c3)nn2)cc(OC)c1`, the growth is 40.8%. Consider `O=C(Nc1ncc(Cc2ccccc2Cl)s1)c1cccs1`, for which the growth is 20.4%. The same measure for `CCOC(=O)c1c(C)nc2c(c1N)CC(=O)N2Cc1cc(OC)c(OC)c(OC)c1`: 20.7%; for `O=c1[nH]cnc2c1C(c1ccc(Br)cc1)c1sc3c(F)cccc3c1O2` (stereo not given): 54.7%; for `O=C(Cn1nnc([N+](=O)[O-])n1)c1ccccc1`: 84.3%.

Regarding `CN(Cc1cnc2nc(N)nc(N)c2n1)c1c(Cl)cc(C(=O)NC(CCC(=O)O)C(=O)O)cc1Cl` (stereo not given), the growth was 42.4%.

As for `CS(=O)(=O)Cc1cnc(C2OCCO2)s1`, the growth is 123%. Regarding `O=C(CSc1nc2ccc([N+](=O)[O-])cc2[nH]1)Nc1cccc([N+](=O)[O-])c1`, the growth is 41.1%. On to `O=C1Nc2ccccc2/C1=C/c1cn(C[C@@H](O)Cn2c3ccccc3c(=O)c3ccccc32)c2ccccc12`, for which the growth is 66.3%.

Take `CCSC1=CC(=O)c2ccccc2C1=O`: the growth was 37.6%.

Take `COc1ccc2nc(Cl)c(/C=C/C(=O)c3ccc(NC(=O)CSc4nnc(-c5ccc(Cl)c(Cl)c5)n4-c4ccccc4)cc3)cc2c1`: the growth is 98.6%. `COc1ncc2cc1NS(=O)(=O)c1cccc(c1)C(=O)NCC1=CC=C(S1)c1ncnc3c1SC2=C3C`: the growth was -3.91% (active). Turning to `CC1(C)CC2=C3C=C[C@@H]4[C@@]5(C)CC[C@H](O)C(C)(C)[C@@H]5CC[C@@]4(C)[C@]3(C)CC[C@@]2(C(=O)O)CC1=O`, the growth was 50.5%.

For `O=C(N/N=C/c1ccc(Cl)cc1Cl)c1ccc2nc(-c3ccc(Cl)cc3)[nH]c2c1`, the growth is -24.2% (active). Consider `O=C(CCCCCCN1CC(=O)N2[C@@H](c3ccc(Cl)cc3)c3[nH]c4ccccc4c3C[C@H]2C1=O)NO`, for which the growth was 20.2%.

As for `COc1ccc2c(c1)c(-c1nc(-c3cn(C)c4ncccc34)cs1)cn2CCO`, the growth was 58.2%.
